This note sets out measurements from PubChem BioAssay (Tox21).

Where “and” joins values, the source holds several entries; their conditions need not be identical. Equal values may be shown once. Unmarked numbers belong to inactive results. Records with an inconclusive call do not appear. Calls of active or inactive are those of the source. Calls come from the whole dose curve; as a rule, active = well fitted curve in the direction sought with a large enough effect in the repeat runs; inconclusive = weak or mixed curves; inactive = no such curve, though single readings can be large; an effect the other way counts as inactive or inconclusive.

A short description of experiment [1]: A CellTox Green Cytotoxicity Assay to monitor cytotoxicity in HEK293 cells - 40 hour (AID 1224871). Note: nearly all actives have a fitted effect of over 45% in size. Note: potency is the fitted concentration of half-maximal effect. The method, boiled down: (§1)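 Read-out: fluorescence of a cell-impermeant cyanine dye staining DNA of dead cells, proportional to cytotoxicity. HEK293, 600 cells/well with reagent, compound (23 nL DMSO) added after 5 h; reads at 0, 8, 16, 24, 32, 40 h.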
The nature of experiment [2]: qHTS RealTime-Glo MT Cell Viability Assay in HEK293 cells - 16 hour (AID 1224872). Note: nearly all actives have a fitted effect of over 50% in size. Note: potency is the fitted concentration of half-maximal effect. Put shortly:
(§2)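 Assay medium contained NanoLuc luciferase plus cell-permeant prosubstrate, added with HEK293 cells at 600 cells/well. After 5 h at 37 C/5% CO2 compounds were added; plates stayed at 37 C for 40 h with serial luminescence reads.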

Experiment [3] is described as follows: qHTS RealTime-Glo MT Cell Viability Assay in HepG2 cells - 8 hour (AID 1224873). Note: nearly all actives have a fitted effect of over 55% in size. Note: potency is the fitted concentration of half-maximal effect. Put shortly:
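Real-time viability: cells seeded at 600 per well together with NanoLuc and cell-permeant prosubstrate, compounds added after 5 h incubation. Luminescence tracked at 0, 8, 16, 24, 32 and 40 h of exposure.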

Experiment [4] in a line: qHTS RealTime-Glo MT Cell Viability Assay in HEK293 cells - 40 hour (AID 1224874). Note: nearly all actives have a fitted effect of over 50% in size. Note: potency is the fitted concentration of half-maximal effect. Conditions: RealTime-Glo luminescence; max response: active compounds read low. Put shortly: (§3)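 Luminescence readout at each listed time point; HEK293, 600 cells/well, RealTime-Glo MT reagent added with cells; compounds pinned (23 nL in DMSO) after 5 h at 37 C; continuous culture at 37 C.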
Experiment [5] in a line: A CellTox Green Cytotoxicity Assay to monitor cytotoxicity in HEK293 cells - 24 hour (AID 1224875). Note: nearly all actives have a fitted effect of over 45% in size. Note: potency is the fitted concentration of half-maximal effect. Put shortly: as §1
Experiment [6] is described as follows: A CellTox Green Cytotoxicity Assay to monitor cytotoxicity in HepG2 cells - 16 hour (AID 1224876). Note: nearly all actives have a fitted effect of over 45% in size. Note: potency is the fitted concentration of half-maximal effect. Put shortly:
(§4)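 HepG2, 600 cells/well premixed w/ CellTox Green; 5 h settle, 37 C/5% CO2; pintool cpd add (DMSO); 37 C, 40 h; fluorescence read at 0, 8, 16, 24, 32, 40 h.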

A short description of experiment [7]: qHTS RealTime-Glo MT Cell Viability Assay in HepG2 cells - 32 hour (AID 1224877). Note: nearly all actives have a fitted effect of over 55% in size. Note: potency is the fitted concentration of half-maximal effect. Put shortly: (§5)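 qHTS, HepG2, 600 cells/well, RealTime-Glo (NanoLuc + prosubstrate) added with cells; 5 h preincubation; DMSO compound addition; 37 C; luminescence at 0/8/16/24/32/40 h.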
Experiment [8] can be described thus: A CellTox Green Cytotoxicity Assay to monitor cytotoxicity in HepG2 cells - 24 hour (AID 1224878). Note: nearly all actives have a fitted effect of over 45% in size. Note: potency is the fitted concentration of half-maximal effect. Put shortly: as §4
Experiment [9] in a line: A CellTox Green Cytotoxicity Assay to monitor cytotoxicity in HepG2 cells - 40 hour (AID 1224879). Note: nearly all actives have a fitted effect of over 40% in size. Note: potency is the fitted concentration of half-maximal effect. The method, boiled down:
as §4

Experiment [10] can be described thus: qHTS RealTime-Glo MT Cell Viability Assay in HEK293 cells - 0 hour (AID 1224880). The method, boiled down:
as §3

The nature of experiment [11]: A CellTox Green Cytotoxicity Assay to monitor cytotoxicity in HEK293 cells - 32 hour (AID 1224881). Note: nearly all actives have a fitted effect of over 40% in size. Note: potency is the fitted concentration of half-maximal effect. Put shortly:
as §1

A short description of experiment [12]: A CellTox Green Cytotoxicity Assay to monitor cytotoxicity in HepG2 cells - 0 hour (AID 1224882). Note: nearly all actives have a fitted effect of over 35% in size. The method, boiled down:
as §4

Experiment [13] can be described thus: A CellTox Green Cytotoxicity Assay to monitor cytotoxicity in HepG2 cells - 32 hour (AID 1224883). Note: nearly all actives have a fitted effect of over 50% in size. Note: potency is the fitted concentration of half-maximal effect. The method, boiled down: as §4
Experiment [14] is described as follows: A CellTox Green Cytotoxicity Assay to monitor cytotoxicity in HEK293 cells - 8 hour (AID 1224884). Note: nearly all actives have a fitted effect of over 35% in size. Note: potency is the fitted concentration of half-maximal effect. The method, boiled down:
as §1

The nature of experiment [15]: qHTS RealTime-Glo MT Cell Viability Assay in HepG2 cells - 16 hour (AID 1224885). Note: nearly all actives have a fitted effect of over 50% in size. Note: potency is the fitted concentration of half-maximal effect. Put shortly:
as §5

Experiment [16] in a line: qHTS RealTime-Glo MT Cell Viability Assay in HEK293 cells - 24 hour (AID 1224886). Note: nearly all actives have a fitted effect of over 50% in size. Note: potency is the fitted concentration of half-maximal effect. Put shortly: as §2
Experiment [17] is described as follows: A CellTox Green Cytotoxicity Assay to monitor cytotoxicity in HEK293 cells - 16 hour (AID 1224888). Note: nearly all actives have a fitted effect of over 35% in size. Note: potency is the fitted concentration of half-maximal effect. Put shortly: as §1
Experiment [18] in a line: qHTS RealTime-Glo MT Cell Viability Assay in HepG2 cells - 0 hour (AID 1224889). Note: nearly all actives have a fitted effect of over 50% in size. Put shortly: as §5
Experiment [19] in a line: A CellTox Green Cytotoxicity Assay to monitor cytotoxicity in HepG2 cells - 8 hour (AID 1224890). Note: nearly all actives have a fitted effect of over 45% in size. Note: potency is the fitted concentration of half-maximal effect. Put shortly: as §4
Experiment [20] can be described thus: qHTS RealTime-Glo MT Cell Viability Assay in HEK293 cells - 8 hour (AID 1224887). Note: nearly all actives have a fitted effect of over 50% in size. Note: potency is the fitted concentration of half-maximal effect. Put shortly: as §3
% is set by controls: 0 for no effect and ±100 for the full control effect.

Regarding `N#C/C=C/c1ccccc1`, the Potency result in experiment [1], in experiment [2], in [3], in [5], in experiment [6] and in experiment [7] was “inactive” each time. For the same compound, the Potency result in experiment [8], in [9], in experiment [10], in [11], in experiment [12] and in experiment [13] was “inactive” in each case. The Potency entry in experiment [14], in experiment [15], in [16], in [17], in experiment [18] and in experiment [19] was “inactive” each time. In addition, in [4], the max response is -0.121%.

Consider `O=[N+]([O-])c1cc(C(F)(F)F)c(Cl)c([N+](=O)[O-])c1Cl`, for which the Potency in experiment [1] was 6.16 µM (active); in [2], 6.92 µM (active); in experiment [3] it was 43.6 µM (active); in [4], 4.9 µM (active); in [5], 7.76 µM (active); in experiment [6] it was 49 µM (active). For the same compound, the Potency is 21.9 µM (active) in experiment [7]; 24.5 µM (active) in experiment [8]; 19.5 µM (active) in experiment [9]; 7.76 µM (active) in experiment [11]; 38.9 µM (active) in experiment [15]; 6.16 µM (active) in experiment [16]. Besides, the Potency in [20] is 11 µM (active); in [17], 11 µM (active); in [19] it was 54.9 µM (active). Further, the Potency result in experiment [10], in experiment [12], in experiment [14] and in experiment [18] was “inactive” each time.

Regarding `O=C/C(Cl)=C(/Cl)C(=O)O`, the Potency entry in [1], in experiment [2], in [3], in experiment [5], in experiment [6] and in [7] was “inactive” each time. For the same compound, the Potency result in experiment [8], in experiment [10], in experiment [11], in [12], in [14] and in experiment [15] was “inactive” throughout. Also, the Potency entry in experiment [20], in [17], in experiment [18] and in [19] was “inactive” each time. In addition, the max response in experiment [4] is 20.3%. Further, the Potency in [9] is 48.9 µM (active); in experiment [13], 54.9 µM (active).

As for `N#CSCSC#N`, the Potency in [1] was 19.3 µM (active); in experiment [2], 12.6 µM (active) and 15.3 µM (active); in experiment [3] it was 21.7 µM (active); in experiment [4] it was 11.2 µM (active) and 21.7 µM (active); in [5], 54.4 µM (active); in [6] it was 56.2 µM (active) and 24.3 µM (active). The Potency in [7] is 50.1 µM (active) and 19.3 µM (active); in experiment [8], 50.1 µM (active) and 19.3 µM (active); in experiment [9], 39.8 µM (active) and 17.2 µM (active); in experiment [11] it was 43.2 µM (active); in [13], 39.8 µM (active) and 17.2 µM (active); in experiment [15], 56.2 µM (active) and 19.3 µM (active). Further, the Potency was 12.6 µM (active) and 19.3 µM (active) in experiment [16]; 34.3 µM (active) in [19]. The Potency result in experiment [10], in experiment [12], in experiment [14] and in experiment [18] was “inactive” throughout.

For `CC(C)OS(C)(=O)=O`, the Potency result in [1], in experiment [2], in experiment [3], in experiment [5], in experiment [6] and in experiment [7] was “inactive” throughout. In addition, the Potency result in [8], in experiment [9], in [10], in [11], in experiment [12] and in experiment [14] was “inactive” throughout. Further, the Potency entry in experiment [15], in [16], in experiment [20], in [17], in experiment [18] and in [19] was “inactive” in each case. Further, the max response in experiment [4] was 0.77%.

For `CCCCCCCCCC[N+](C)(C)CCCCCCCCCC`, the Potency in experiment [1] was 17.4 µM (active); in [2], 4.36 µM (active); in [3], 19.5 µM (active); in experiment [4], 0.977 µM (active); in experiment [5] it was 15.5 µM (active); in experiment [6] it was 12.3 µM (active). In addition, the Potency was 7.76 µM (active) in experiment [7]; 11 µM (active) in experiment [8]; 8.71 µM (active) in [9]; 17.4 µM (active) in experiment [11]; 17.4 µM (active) in experiment [14]; 11 µM (active) in experiment [15]. For the same compound, the Potency in [16] is 1.74 µM (active); in [20], 21.9 µM (active); in [17], 17.4 µM (active); in [19] it was 19.5 µM (active). Further, the Potency result in experiment [10] and in experiment [12] was “inactive” each time.

With `BrCC(Br)c1ccccc1` (stereo unspecified), the Potency result in experiment [1], in [2], in [3], in experiment [5], in experiment [6] and in [7] was “inactive” throughout. Further, the Potency entry in experiment [8], in experiment [9], in experiment [10], in [11], in [12] and in [13] was “inactive” each time. Further, the Potency result in experiment [15], in experiment [16], in experiment [20], in experiment [17], in experiment [18] and in [19] was “inactive” in each case. Moreover, the max response in [4] was 1.25%.
